Laboratory results as given in PubChem BioAssay (NCATS).
Where “and” joins values, the source holds several entries; their conditions need not be identical. Equal values may be shown once. Results filed as inconclusive are left out. Where a call stands in place of a potency, no number is given. The source holds several records for some structures; these can differ, active in one and inactive in another. Calls of active or inactive are those of the source. Unless noted, the call rests on the fitted dose curve; in most records, active means well fitted curve in the direction sought with a large enough effect; inconclusive means small, poorly fitted or top-dose-only effect, or another doubt; inactive means no such curve, though single readings can be large; an effect the other way counts as inactive or inconclusive.

How the values were obtained:
[1] = qHTS for Inhibitors of Plasmodium falciparum (DD2) proliferation (AID 504314);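 further: parasite DNA measured by SYBR Green fluorescence after red cell lysis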
Method in brief: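 Normalization used 0.29 uM artemisinin as full inhibition and DMSO as baseline. Parasitized erythrocytes were exposed to compounds for 72 h (37C, 5% CO2), then lysed with saponin/Triton buffer containing SYBR Green I.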

[2] = qHTS for Inhibitors of Plasmodium falciparum (GB4) proliferation (AID 504315); further: nearly all actives have a fitted effect of over 50% in size; further: potency means the concentration at half of the fitted maximal effect
Method in brief: (§1)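 Parasite growth measured as SYBR Green DNA fluorescence (ex 485, em 535 nm) after overnight lysis following 72 h culture at 37 °C, 0.3% parasitemia, 2.5% hematocrit. Values normalized against DMSO and 0.29 uM artemisinin controls, with plate-stack correction.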

[3] = qHTS for Inhibitors of Plasmodium falciparum (7G8) proliferation (AID 504316); further: nearly all actives have a fitted effect of over 65% in size; further: potency means the concentration at half of the fitted maximal effect
Method in brief: as §1

[4] = qHTS for Inhibitors of Plasmodium falciparum (HB3) proliferation (AID 504318); further: nearly all actives have a fitted effect of over 60% in size; further: potency means the concentration at half of the fitted maximal effect
Method in brief: as §1

[5] = qHTS for Inhibitors of Plasmodium falciparum (CP250) proliferation (AID 504320)
Method in brief: as §1

[6] = target: Atrial natriuretic peptide receptor 1 (Homo sapiens) (UniProt P16066); test: Natriuretic polypeptide receptor (hNpr1) antagonism - Pilot CMLD screen (AID 1347052; calls by dose curve;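 further: HEK293 cells with hNpr1 stimulated by hNppA peptide at 0.1 nM; cGMP level read as GloSensor luciferase luminescence after agonist stimulation; series mostly up to about 9.2 µM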)
Atrial natriuretic peptide receptor 1 (Homo sapiens), sequence (P16066 whole entry, looked up): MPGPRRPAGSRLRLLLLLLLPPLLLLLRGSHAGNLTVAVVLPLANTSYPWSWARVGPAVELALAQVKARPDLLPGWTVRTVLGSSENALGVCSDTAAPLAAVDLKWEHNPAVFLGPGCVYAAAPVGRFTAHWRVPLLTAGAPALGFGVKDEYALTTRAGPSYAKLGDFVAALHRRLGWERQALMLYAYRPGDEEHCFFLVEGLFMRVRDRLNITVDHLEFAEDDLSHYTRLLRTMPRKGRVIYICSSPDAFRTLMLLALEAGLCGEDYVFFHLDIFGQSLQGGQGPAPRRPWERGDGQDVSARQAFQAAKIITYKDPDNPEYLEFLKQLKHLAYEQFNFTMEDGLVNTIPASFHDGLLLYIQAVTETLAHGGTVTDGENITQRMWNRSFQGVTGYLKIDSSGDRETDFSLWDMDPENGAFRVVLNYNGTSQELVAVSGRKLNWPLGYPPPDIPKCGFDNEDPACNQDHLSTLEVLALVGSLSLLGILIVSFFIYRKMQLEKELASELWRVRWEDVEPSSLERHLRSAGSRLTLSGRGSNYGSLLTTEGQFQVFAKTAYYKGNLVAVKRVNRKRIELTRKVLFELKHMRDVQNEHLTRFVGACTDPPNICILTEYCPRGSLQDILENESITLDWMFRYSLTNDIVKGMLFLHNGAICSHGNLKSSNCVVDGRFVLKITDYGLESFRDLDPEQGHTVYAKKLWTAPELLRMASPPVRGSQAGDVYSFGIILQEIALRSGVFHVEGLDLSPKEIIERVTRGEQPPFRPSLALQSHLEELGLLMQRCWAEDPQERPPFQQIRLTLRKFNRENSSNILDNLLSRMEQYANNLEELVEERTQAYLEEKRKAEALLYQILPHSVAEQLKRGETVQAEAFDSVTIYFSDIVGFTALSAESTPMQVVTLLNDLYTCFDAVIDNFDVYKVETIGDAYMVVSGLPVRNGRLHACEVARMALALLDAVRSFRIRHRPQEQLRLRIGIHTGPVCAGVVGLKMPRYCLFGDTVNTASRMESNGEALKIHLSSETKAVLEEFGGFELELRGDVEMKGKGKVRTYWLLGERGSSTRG

| SMILES | Potency [1] | Potency [2] | Potency [3] | Potency [4] | Potency [5] | Potency [6] | activity, negative = inhibition [1] |
| --- | --- | --- | --- | --- | --- | --- | --- |
| C=CCOC(=O)N[C@@H](CCc1ccccc1)C(C(C)=O)C(C)=O | inactive | inactive | inactive | inactive | inactive | inactive |  |
| CCOC(=O)CN1C(=O)NC(c2cccs2)C(C(=O)OC)=C1C (stereo not drawn) | inactive | inactive | inactive | inactive | inactive | inactive |  |
| CCOC(=O)C1=CN(CCCc2cn(Cc3ccccc3)nn2)C(=O)NC1c1ccccc1 (stereo not drawn) | inactive | inactive | inactive | inactive | inactive | inactive |  |
| COC1=CC2C(=O)C(C(c3ccccc3)C2C)C1(C)O (stereo not drawn) | inactive | inactive | inactive | inactive | inactive | inactive |  |
| CC1(OC(=O)C2CCCC2)C(=O)C=C2C=C3CCCCN3C=C2C1=O (stereo not drawn) |  | inactive | inactive | inactive | inactive | inactive | 1.6% [at 1.12 µM] (inactive) |
| CCCCS(=O)(=O)N1CCc2nc(-c3ccccc3)c3c(c2C1)CO[C@@H](C)C3 | inactive | inactive | inactive | inactive | inactive | inactive |  |
| COC1=C[C@H](C(=O)NCc2ccccc2)[C@H](C)[C@@H](c2ccccc2)CC1=O | inactive | inactive | inactive | inactive | inactive | inactive |  |
| CCOC(=O)CN1C(=O)NC(CCc2ccccc2)C(C(C)=O)=C1C (stereo not drawn) | inactive | inactive | inactive | inactive | inactive | inactive |  |
| C=CCOC(=O)N[C@@H](c1cccs1)C(C(C)=O)C(C)=O | inactive | inactive | inactive | inactive | inactive | inactive |  |
| CC(C)C(=O)NC(=O)[C@@H]1CCCN1C(=O)C=Cc1ccccc1 | inactive | inactive | inactive | inactive | inactive | inactive |  |
| COC(=O)[C@H](Cc1ccccc1)NC(=O)O[C@@H]1C(=O)c2cc(OC)ccc2O[C@H]1c1ccc(OC)c(Br)c1 | inactive | inactive | inactive | inactive | inactive | inactive |  |
| COCCN1C(=O)NC(c2cccc(F)c2)C(C(C)=O)=C1C (stereo not drawn) | inactive | inactive | inactive | inactive | inactive | inactive |  |
| C=C(CCN1C=C(C(C)=O)C(c2ccccc2)NC1=O)c1ccccc1 (stereo not drawn) | inactive | inactive | inactive | inactive | inactive | inactive |  |
| CCOC(=O)CNC(=O)O[C@H]1C(=O)c2ccc(OC)cc2O[C@@H]1c1ccc2c(c1)OCO2 | inactive | inactive | inactive | inactive | inactive | inactive |  |
| CC(C)CON=C1C[C@@H](O)[C@@H](O)[C@@H]2[C@H]3C(=O)N(C[C@@H]4CCCO4)C(=O)[C@@H]3CC[C@@H]12 | inactive | inactive | inactive | inactive | inactive | inactive |  |
| CC(=O)C1=C(C)N(Cc2ccccc2)C(=O)NC1c1cccc(C(F)(F)F)c1 (stereo not drawn) | inactive | inactive | inactive | inactive | inactive | inactive |  |
| CC#CCN1C(=O)NC(c2ccccc2)C(C(=O)OCC)=C1c1ccccc1 (stereo not drawn) | inactive | inactive | inactive | inactive | inactive | inactive |  |
| CCN1C(=NCCc2ccc(Br)cc2)N[C@@H](c2ccccc2)[C@H](C(=O)OC)[C@H]1C | inactive | inactive | inactive | inactive | inactive | inactive |  |
| O=C1CCCC=C1C(O)COCc1ccccc1 (stereo not drawn) | inactive | inactive | inactive | inactive | inactive | inactive |  |
| CC12C=C(C=CC=Cc3ccco3)C(C)(C1)C(C=Cc1ccco1)CC2=O (stereo not drawn) | inactive | inactive | inactive | inactive | inactive | inactive |  |
| COC1=C[C@H](C(=O)NCc2ccc(Cl)cc2)C(C)C(c2ccccc2)CC1=O (stereo partly drawn) | inactive | inactive | inactive | inactive | inactive | inactive |  |
| CCOC(=O)OC[C@H]1O[C@H](C#Cc2ccc(F)cc2F)C=C[C@H]1OC(=O)OCC | inactive | inactive | inactive | inactive | inactive | inactive |  |
| C=CCNC(=O)N1C2=NC(C(=O)OC)=C(C(=O)OC)[C@@H]3N(C)c4ccccc4[C@]23C[C@H]1CO | inactive | inactive and 1.9 µM (active) | inactive and 1.69 µM (active) | inactive and 2.94 µM (active) | inactive | inactive |  |
| O=C(NN=C1C[C@@H](O)[C@H](O)[C@H]2[C@@H]3C(=O)N(C[C@@H]4CCCO4)C(=O)[C@@H]3CC[C@@H]12)OCc1ccccc1 | inactive | inactive | inactive | inactive | inactive | inactive |  |
| COC(=O)N[C@@H](c1cccc(C)c1)[C@]1(C(=O)OC)CCCC1=O | inactive | inactive | inactive | inactive | inactive | inactive |  |
| COC(=O)[C@H]1O[C@@H](c2cc(OC)c(C)c(OC)c2OCc2ccccc2)[C@H](C)[C@H]2O[C@@]12C | inactive | inactive | inactive | inactive | inactive | inactive |  |
| COc1ccc(O[C@H]2C=C[C@@H](c3ccccc3)O[C@H]2CON=C2[C@H]3CCn4c(=O)n(-c5ccccc5)c(=O)n4[C@@H]3[C@H](O)[C@@H]3O[C@H]23)cc1 | inactive | inactive | inactive | inactive | inactive | inactive |  |

| SMILES | Potency [1] | Potency [2] | Potency [3] | Potency [4] | Potency [5] | Potency [6] | activity, negative = inhibition [1] |
| --- | --- | --- | --- | --- | --- | --- | --- |
| CCOC(=O)NN=C1C[C@@H](O)[C@@H](O)[C@@H]2[C@H]3C(=O)N(c4ccc(F)cc4F)C(=O)[C@@H]3CC[C@H]12 | inactive | inactive | inactive | inactive | inactive | inactive |  |
| C=CCOC(=O)C(C(C)=O)[C@@H](NC(=O)OC)c1ccc(F)cc1 (stereo partly drawn) | inactive | inactive | inactive | inactive | inactive | inactive |  |
| CC=CCCN1C=C(C(C)=O)C(c2ccccc2)NC1=O (stereo not drawn) | inactive | inactive | inactive | inactive | inactive | inactive |  |
| CCCCCCCc1cc2ccccc2c2c(C(=O)OCC)c(C(=O)OCC)c(C(=O)OCC)n12 | inactive | inactive | inactive | inactive | inactive | inactive |  |
| CCN1C(=NCc2ccc(OC)cc2)NC(c2cccc(C(F)(F)F)c2)C(C(=O)OC)=C1C (stereo not drawn) | inactive | inactive | inactive | inactive | inactive | inactive |  |
| C=C(C)C(=O)C=CCCCC=CC(=O)OCC | inactive | inactive | inactive | inactive | inactive | inactive |  |
| COC(=O)C[C@H]1c2ccccc2[C@@H]2C(=C[C@@H](C)[C@H]3C(=O)NC(=O)[C@H]32)N1C(=O)OC | inactive | inactive | inactive | inactive | inactive | inactive |  |
| COc1cccc([C@@H]2Oc3ccc(OC)cc3[C@H](O)[C@@H]2O)c1 | inactive | inactive | inactive | inactive | inactive | inactive |  |
| C[C@H]1Cc2c(-c3ccccc3)nc3c(c2CO1)CN(C(=O)c1cccnc1)CC3 | inactive | inactive | inactive | inactive | inactive | inactive |  |
| COc1cc(C(NC(=O)C(F)(F)F)c2cc3ccccc3o2)cc(OC)c1OC (stereo not drawn) | inactive | inactive | inactive | inactive | inactive | inactive |  |
| CCOC(=O)C1=CN(CCNC(=O)OC(C)(C)C)C(=O)NC1c1ccccc1 (stereo not drawn) | inactive | inactive | inactive | inactive | inactive | inactive |  |
| COC1=C[C@H](C(=O)NCCOC(C)=O)[C@@]2(C)Cc3ccccc3[C@@H]2CC1=O | inactive | inactive | inactive | inactive | inactive | inactive |  |
| C=C(C)CO[C@H]1C=C[C@@H](c2ccccc2)O[C@H]1CO | inactive | inactive | inactive | inactive | inactive | inactive |  |
| COCC(=O)C(C(=O)OC)[C@H](CCc1ccccc1)NC(=O)OC (stereo partly drawn) | inactive | inactive | inactive | inactive | inactive | inactive |  |
| O=C1[C@H]2[C@@H]3[C@@H](O)[C@H](O)CC(=NOCc4ccccc4)[C@@H]3CC[C@H]2C(=O)N1c1ccc(F)cc1F | inactive | inactive | inactive | inactive | inactive | inactive |  |
| CCCCc1nc2c(c3c1C[C@H](C)OC3)CN(S(=O)(=O)c1ccc(NC(C)=O)cc1)CC2 | inactive | inactive | inactive | inactive | inactive | inactive |  |
| C#CCNC(=O)[C@H]1C=C(OC)C(=O)C[C@H](c2ccccc2)[C@H]1C | inactive | inactive | inactive | inactive | inactive | inactive |  |
| CC(=O)OC[C@H]1O[C@H](CC=NOCC[C@@H]2C=C[C@@H](OC(C)=O)[C@@H](COC(C)=O)O2)C=C[C@@H]1OC(C)=O | inactive | inactive | inactive | inactive | inactive | inactive |  |
| CC(=O)OC[C@H]1O[C@H](C#CC2=CCCCC2)C=C[C@H]1OC(C)=O | inactive | inactive | inactive | inactive | inactive | inactive |  |
| C=CC1(O)C(OC)=CC2C(=O)C1C(c1ccccc1)C2C (stereo not drawn) | inactive | inactive | inactive | inactive | inactive | inactive |  |
| C=C1C2c3ccccc3C(CC2(C)O[Si](C)(C)C)N1C(=O)OC (stereo not drawn) | inactive | inactive | inactive | inactive | inactive | inactive |  |
| C=CCN1C(=O)[C@]2(OCCC=C[C@H]2C)c2ccccc21 | inactive | inactive | inactive | inactive | inactive | inactive |  |
| CCOC(=O)[C@@]1([C@@H](NC(=O)OC)c2ccccc2)CCCC1=O | inactive | inactive | inactive | inactive | inactive | inactive |  |
| C#CCCOC(=O)N1C2=NC(C(=O)OC)=C(C(=O)OC)[C@@H]3Nc4ccccc4[C@]23C[C@H]1C(=O)OC | inactive | inactive | inactive | inactive | inactive | inactive |  |
| OC[C@H]1O[C@H](c2ccccc2)C=C[C@H]1OCc1cccc(Br)c1 | inactive | inactive | inactive | inactive | inactive | inactive |  |
| COC(=O)C1=C(C)N(CCC(C)O[Si](C)(C)C(C)(C)C)C(=O)N(C(C)=O)C1c1ccccc1 (stereo not drawn) | inactive | inactive | inactive | inactive | inactive | inactive |  |
